Laboratory results reported in PMC4552634, “A New Set of Chemical Starting Points with Plasmodium falciparum Transmission-Blocking Potential for Antimalarial Drug Discovery” (PLoS ONE, 2015).
The campaign covered roughly 13,000 compounds. About 3,200 (25%) showed an effect of 50% or more. The list shows a part of the results.

tested on: P. falciparum stage V gametocytes; design: BacTiter-Glo ATP luminescence viability of purified stage V gametocytes in 384-well plates, per cent inhibition versus DMSO; conditions: 48 h, 5 µM; inhibitor

Structure (SMILES) | % Inhibition
CS(=O)(=O)N1CC2(CCN(CCC(NC(=O)Nc3ccccc3)c3ccc(Cl)c(Cl)c3)CC2)c2ccccc21 (stereo not shown) [TCMDC-141766] | 12.26%
Cc1ccc(O)c(C(=O)c2cc(C(=O)Nc3ccccc3C)c(=O)n(-c3ccccc3C)c2)c1 [TCMDC-123627] | 58.98%
CCN(CC)CC(O)Cc1c2ccc([N+](=O)[O-])cc2nc2cc(OC)c(OC)cc12 (stereo not shown) [TCMDC-138126] | 37.45%
Cc1cccc2[nH]c(-c3cccc(-c4cccc(NC(=O)Nc5ccc(Cl)c(Cl)c5)c4)c3)nc12 [TCMDC-133277] | -37.89%
O=C(NCCCCCN1CCC(c2c[nH]c3ccccc23)CC1)Nc1ccc(Br)cc1 [TCMDC-139115] | -28.65%
CCN(Cc1ccc(-c2ccc(C(F)(F)F)cc2)cc1)C(=O)Cn1c(SCc2cccc(F)c2F)cc(=O)c2cc(CN3CCCCC3)ccc21 [TCMDC-141592] | 106.5%
CN(C)CCCNc1ncnc2c1[nH]c1ccc(Br)cc12 [TCMDC-124583] | -18.04%
Nc1cccc(CNCc2cccc(-c3ccc(-c4nc5ccc(C(F)(F)F)cc5[nH]4)cc3)c2)c1 [TCMDC-132935] | -40.76%
CC(=O)NCCNc1nccc(N2CCc3ncnc(Nc4ccc(OCc5ccccn5)c(Cl)c4)c3C2)n1 [TCMDC-135447] | 3.253%
CCOC(=O)c1c(CN(CC)CC)n(-c2ccccc2)c2cc(Br)c(O)cc12 [TCMDC-125679] | -14.42%
CC=Cc1cc(Cc2cnc(N)nc2N)cc(CCC)c1OC [TCMDC-137634] | -1.983%
O=[N+]([O-])c1ccc2ncnc(Nc3ccc(F)c(Cl)c3)c2c1 [TCMDC-123784] | 0.775%
CS(=O)(=O)CCNCc1cccc(-c2ccc3c(Nc4ccc(Oc5cccnc5)cc4)ccnc3c2)c1 [TCMDC-138488] | -52.67%
COc1ccc(NS(=O)(=O)c2ccc(C(=O)Nc3ccc(OC(F)(F)F)cc3)cc2)cc1N1CCN(CC2CC2)CC1 [TCMDC-136298] | -1.186%
O=C(Nc1ccccc1F)NC1CCN(c2ccnc(Nc3ccc(F)cc3)n2)CC1 [TCMDC-133632] | -30.06%
CC(C)(C)c1ccc(CNC(=O)/C=C/c2ccc(-c3nc4ccc(C(C)(C)C)cc4[nH]3)cc2)cc1 [TCMDC-140459] | 15.07%
Cc1cnc(C[S+]([O-])c2nc3ccc(C(F)(F)F)cc3[nH]2)cc1OCc1ccccc1 (stereo not shown) [TCMDC-131542] | 10.44%
CC(C)C[C@H](NC(=O)c1cc2ccccc2s1)C(=O)N[C@H]1CCN(Cc2ccc(OC[C@@H]3CCCN3C)c3ccccc23)C1 [TCMDC-140290] | 74.51%
COc1cc2ncnc(Nc3ccc(OC(F)(F)c4ccccc4)cc3)c2cc1OC [TCMDC-131925] | 12%
Cc1ccc(CNC(=O)[C@H](CCCN)Nc2cc(C)nc(Nc3ccccc3)n2)cc1 [TCMDC-134744] | 61.85%
Cc1cccc(C)c1OC(=O)C(C)C(O)C1(Sc2ccccc2)CCN(C)CC1 (stereo not drawn) [TCMDC-132104] | 17.64%
CC(C)CNC(=O)c1cncc(-c2ccc(CN(C)C3CCN(C)CC3)cc2)c1 [TCMDC-134235] | 31.51%
CC(O)c1cccc(-c2ccc(Nc3ccnc4cc(-c5nccs5)ccc34)cc2)c1 (stereo not shown) [TCMDC-138331] | -54.01%

Structure (SMILES) | % Inhibition
O=C(Nc1cc(Cl)cc(Cl)c1)N[C@H]1CCN(CCCCCNC(=O)C2CC2c2ccc(Cl)c(Cl)c2)C1 (stereo partly shown) [TCMDC-136273] | 86.02%
Cc1n[nH]c(C)c1C1CCN(CC2CCC(NC(=O)/C=C/c3ccc(Cl)c(Cl)c3)CC2)CC1 (stereo not shown) [TCMDC-139624] | 34.25%
CS(=O)(=O)CCCNCc1ccc(-c2cc3c(Nc4ccc(OCc5ccccc5)cc4)ncnc3cn2)o1 [TCMDC-138081] | 11.38%
O=C(/C=C/c1ccc(Cl)c(Cl)c1)NCCCCCCN1CCCN(C(=O)Nc2cccc(C(F)(F)F)c2)CC1 [TCMDC-135934] | 13.78%
Cc1cccc2[nH]c(-c3ccc(-c4cccc(NC(=O)NCc5ccc(F)cc5)c4)cc3)nc12 [TCMDC-133303] | -66.9%
O=C(c1cc2ccccc2o1)N1CCc2cc3nccc(N4CCN5CCC[C@H]5C4)c3cc21 [TCMDC-140037] | -9.524%
O=C(/C=C/c1ccc(Cl)c(Cl)c1)NCc1ccc(CN2CCC(c3c[nH]c4ccccc34)CC2)cc1 [TCMDC-139405] | -66.38%
CN(C)CCCOc1ccc(CNCc2cccc(Oc3ccc(Cl)cc3)c2)cc1 [TCMDC-140101] | 61.18%
COc1cccc2c1CCN(CCN1CCC(CNC(=O)c3ccc(-c4ccc(C#N)cc4)cc3)CC1)C2 [TCMDC-134140] | 16.45%
O=C(Nc1ccc(Cn2ncc(N3CCCNCC3)c(Cl)c2=O)cc1)Nc1ccc(SC(F)(F)F)cc1 [TCMDC-133320] | -14.71%
CCCCC(=O)Nc1nc2ccc([N+](=O)[O-])cc2s1 [TCMDC-123686] | -7.174%
O=C(Cn1c(SCc2cccc(F)c2F)cc(=O)c2ccccc21)N(CCN1CCCCC1)Cc1ccc(-c2ccc(C(F)(F)F)cc2)cc1 [TCMDC-141466] | 112.5%
CO/C(=C\C=C\c1cc2cc(Cl)c(Cl)cc2[nH]1)C(=O)NCCCN1CCN(c2cccc(OCC(=O)Nc3ccccc3)c2)CC1 [TCMDC-139822] | -45.25%
Cc1cc(C(=O)Nc2ccc(OCc3ccccc3)cc2)on1 [TCMDC-124596] | 15.42%
Fc1ccc2nc(-c3cccc(-c4ccc(CNCc5ccccc5)cc4)c3)[nH]c2c1 [TCMDC-132702] | -56.98%
CC(=O)Nc1ccc(CCNC(C)Cc2ccc(C(=O)Nc3ccc(CC(C)NCCc4cccc(Cl)c4)cc3)cc2)cc1 (stereo not shown) [TCMDC-139828] | 108.3%
COc1ccc2nccc(NCC3(O)CCN(CC(O)c4ccc5c(c4)NC(=O)CS5)CC3)c2n1 (stereo not shown) [TCMDC-141462] | 18.04%
Fc1ccc2[nH]cc(CCN3CCC(CNCc4ccccc4)CC3)c2c1 [TCMDC-131984] | 53.36%
COc1ccc([N+](=O)[O-])cc1N(Cc1ccccc1-c1ccccc1)S(=O)(=O)c1ccc(C(F)(F)F)cc1[N+](=O)[O-] [TCMDC-141596] | 92.47%
CC(C)C(=O)NC(c1ccc(N(C)C)cc1)c1cc(Cl)c2cccnc2c1O (stereo not shown) [TCMDC-123643] | 90.13%
CN(C)CCNC(=O)N1CCCN(c2ncnc3cc(-c4ccccc4)sc23)CC1 [TCMDC-134389] | -9.14%
Cc1cccc2nc(-c3cccc(-c4ccc(C(=O)NCc5nccn5C)cc4)c3)[nH]c12 [TCMDC-132356] | 7.308%
Nc1ncc(-c2ccsc2)cc1-c1nc2ccccc2[nH]1 [TCMDC-133557] | 13.31%

Structure (SMILES) | % Inhibition
CN(C)CCCNCc1cn(S(=O)(=O)c2ccccc2Cl)c2ccccc12 [TCMDC-136302] | 105.4%
Cc1cc(=O)[nH]c(NC#N)n1 [TCMDC-123468] | 11.83%
O=C(/C=C/c1ccc(Cl)c(Cl)c1)NCCCCCN1CCC(NC(=O)c2ccc(F)c(F)c2)CC1 [TCMDC-135838] | -28.53%
Cc1cc(C)n(-c2nc(Nc3cccc(C(F)(F)F)c3)nc(-n3nc(C)cc3C)n2)n1 [TCMDC-125770] | 16.09%
Cc1ccc(-n2nc(-c3ccccc3)c3cc(C(=O)NCCN)sc32)cc1 [TCMDC-124776] | 110.1%
Cc1cc(-c2cccc(CNC3CCN(C)CC3)c2)ccc1S(=O)(=O)NC1CCC1 [TCMDC-132380] | 72.06%
CCNC(=O)Nc1cccc(-c2ccc(-c3nc4cccc(C)c4[nH]3)s2)c1 [TCMDC-133169] | -0.5138%
Cc1cc(NCc2ccccc2)nc(NCc2ccccc2)n1 [TCMDC-123662] | 26.39%
NCC1CCCN1Cc1cccc(-c2cccc(-c3nc4ccc(F)cc4[nH]3)c2)c1 (stereo not drawn) [TCMDC-133001] | 98.63%
Cc1ccc2c(Cl)c(C(=O)N3CC(C)OC(C)C3)sc2c1 (stereo not shown) [TCMDC-125624] | 35.35%
CN1CCN(c2ccnc3ccc(NC(=O)N(C)c4ccc(Cl)c(Cl)c4)cc23)CC1 [TCMDC-139453] | 8.724%
COc1c(C)[nH]c(C)c(-c2ccc(Oc3cccc(C(F)(F)F)c3)cc2)c1=O [TCMDC-135253] | 67.89%
CNC(=O)c1ccc2[nH]cc(C3CCN(CC4CCN(C(=O)/C=C/c5ccc(Cl)c(Cl)c5)CC4)CC3)c2c1 [TCMDC-139980] | -32.3%
O=C(Nc1ccc(-c2ccc(CN3CCNCC3)cc2)cc1)c1cccc(Cl)c1 [TCMDC-132590] | 87.95%
CNC(=O)Cc1ccc(C(=O)Nc2cccc(-c3csc(-c4nc5ccccc5[nH]4)c3)c2)cc1 [TCMDC-132395] | -10.74%
COc1cccc(C(=O)Nc2ccc(Nc3nc(C)cc(N4CCCCC4)n3)cc2)c1OC [TCMDC-124963] | -19.94%
N#Cc1cccc(NC(=O)Nc2cccc(OC3CCN(Cc4ccccc4)CC3)c2)c1 [TCMDC-139545] | 11.02%
O=C(NCCNc1ccnc(Nc2ccc(F)cc2)n1)Nc1ccc2c(c1)OCO2 [TCMDC-133641] | -26.39%
CC(C)(C)OC(=O)N[C@@H](Cc1ccccc1)C(=O)Nc1cccc(-c2cccc(NC(=O)[C@H](Cc3ccccc3)NC(=O)OC(C)(C)C)c2)c1 [TCMDC-131873] | -20.04%
CC1(C)CN(CCC2CCC(NC(=O)/C=C/c3ccccc3F)CC2)Cc2ccc(C#N)cc21 (stereo not shown) [TCMDC-139501] | 15.62%
CCN(CC)Cc1ccc(OC)c(-c2cc3c(-c4ccc(C(=O)O)c(C(C)C)c4)ccnc3[nH]2)c1 [TCMDC-135051] | 59.03%
